40 molecules from PubChem BioAssay (NCATS) can be followed below.

Each structure is given as a SMILES string. Inconclusive results are not listed. Entries that show only a call come without a potency. Active and inactive are the calls of the source. Calls follow the shape of the dose curve; as a rule, active = well fitted inhibition curve with a large enough effect; inconclusive = small, poorly fitted or top-dose-only effect; inactive = flat fitted curve, though single readings scatter.
Potency is read from the fitted curve at half-maximal effect.

Calcium and integrin-binding protein 1 (Homo sapiens), sequence (Q99828 whole entry, looked up): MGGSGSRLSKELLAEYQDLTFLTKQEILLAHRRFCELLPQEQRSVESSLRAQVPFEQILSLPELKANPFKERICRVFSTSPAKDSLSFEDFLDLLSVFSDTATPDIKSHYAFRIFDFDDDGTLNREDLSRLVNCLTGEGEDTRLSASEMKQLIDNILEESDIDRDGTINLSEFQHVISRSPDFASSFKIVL

The target of this assay is Calcium and integrin-binding protein 1 (Homo sapiens) (UniProt Q99828). The experiment in a line: Primary qHTS for Identification of Calcium Integrin Binding Protein 1 (CIB1) Competitor (AID 1508620). The conditions noted are these: CIB1-GST / FITC-alphaIIb peptide fluorescence polarization; series mostly up to 114 µM. A digest of the protocol:
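Fluorescence polarization competition: CIB1-GST (1 uM final) preincubated with compound 15 min at room temperature, then FITC-labeled alphaIIb peptide (100 nM final) added for another 15 min. Polarization read at Ex 480/Em 540.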
A general note: Quantitative high-throughput screening tests each substance at several concentrations.
For the molecule `O=S(=O)(Nc1cc(O)cc2cccnc12)c1ccc(Br)s1`, the Potency entry was “inactive”.
For the molecule `CCOc1ccc(-c2csc(N3CCC(C(N)=O)CC3)n2)cc1`, the Potency result is “inactive”.
Turning to `CC(C)N1CCc2c(sc(NC(=O)Cc3ccccc3)c2-c2nc3ccccc3s2)C1`, the Potency was 28.2 µM (active).
Next, `COc1ccc(NS(=O)(=O)c2ccccc2C(=O)O)cc1`: “inactive”; `Cc1ccc(NS(=O)(=O)c2cc3c(cc2-c2ccsc2)NC(=O)CO3)cc1C`: “inactive”.
Turning to `COc1ccc(C2Nc3ccccc3C(=O)N2Cc2ccccc2C)cc1COc1ccc(NC(C)=O)cc1` (stereo not given), the Potency result is “inactive”.
The entry for `Cn1c2cc(B(O)O)sc2c2cnn(Cc3ccccc3F)c(=O)c21` is “inactive”; for `CC(=O)NC(C)c1cc(Cl)c2ccccc2c1O` (stereo not given) it is “inactive”; for `O=C(COc1ccccc1Br)NCCc1nc2ccccc2[nH]1` it is “inactive”.
Next, `COc1ccc(NC(=O)CSc2nnc(-c3cccc(S(=O)(=O)N4CCCC4)c3)n2-c2ccccc2)cc1`: “inactive”.
Next, `COc1cc(-c2no[n+]([O-])c2C#N)cc(OC)c1OC`: “inactive”; `Nc1ccccc1S(=O)(=O)Nc1cccc2cccnc12`: “inactive”.
Consider `Fc1cccc(CNc2ncnc3ccc(-c4cccc(Cl)c4)cc23)c1`, for which the Potency entry is “inactive”.
The entry for `O=C(OCC#CCSc1nnc(-c2cccc(F)c2)o1)c1ccc(F)cc1` is “inactive”; for `COc1cc(O)c(C(CC(=O)N2CCCC(CN3CCCCC3)C2)c2ccc3c(c2)OCO3)c(OC)c1` (stereo not given) it is “inactive”.
Next, `Cc1cccc(-n2cnc3cc(C(=O)N4CCC(c5ccccc5)CC4)ccc32)c1`: “inactive”.
The entry for `NC(=O)C1CCN(c2nc(-c3ccc(C(F)(F)F)cc3)cs2)CC1` is “inactive”; for `Cc1ccc(CNc2cccc(N3CCCCC3)c2)cc1` it is “inactive”.
On to `N#CN1CCC(NC(=O)c2ccc(F)cc2)CC1`, for which the Potency entry is “inactive”.
In the case of `COc1ccc(OC)c(-c2nnc3n2N=C(c2ccc(OC)c(OCC4CC4)c2)CS3)c1`, the Potency result is “inactive”.
Consider `CC(=O)N(C(C)=O)n1c(C)nc2sc3c(c2c1=O)CCNC3`, for which the Potency entry is “inactive”.
Take `CN(C)c1ccc2nc(NC(=S)N3CCN(c4cccc(C(F)(F)F)c4)CC3)sc2c1`: the Potency entry was “inactive”.
Next, `N#Cc1ccccc1S(=O)(=O)N1CCN(S(=O)(=O)c2ccc3c(c2)OCCO3)CC1`: “inactive”.
In the case of `N#Cc1nc(Nc2cc(F)cc(F)c2)c2ncn(CCCO)c2n1`, the Potency result was “inactive”.
The entry for `Cc1ccc(OCCn2c(CCNC(=O)OC(C)(C)C)nc3ccccc32)cc1` is “inactive”.
Regarding `O=C(/C=C/c1cccs1)Nc1cccc([S+](=O)([O-])Nc2ccccc2F)c1`, the Potency entry is “inactive”.
Next, `Cc1ccccc1C(=O)N1CCc2cc(-c3nc(NC(=O)CC4CCCCC4)sc3C)ccc21`: “inactive”.
With `O=C(NNC(=O)c1cc2ccccc2[nH]1)OCc1ccccc1`, the Potency entry was “inactive”.
The entry for `COc1cccc(C2C(C#N)=C(NC(=O)NCc3ccccc3)Oc3ccc4ccccc4c32)c1` (stereo not given) is “inactive”.
Consider `CCCCc1nnc(-c2cnn(C)c2N)n1CCCn1ccnc1`, for which the Potency result is “inactive”.
The entry for `Cc1cccc(CNc2ncnc3ccc(-c4ccc5c(c4)OCCO5)cc23)c1` is “inactive”; for `O=C(O)c1ccc(-n2cccc2/C=C2\SC(=O)N(Cc3ccc(Br)cc3)C2=O)cc1` it is “inactive”.
Take `Cc1ccc(S(=O)(=O)NC(N)=NCCC[C@@H](N)C(=O)Nc2cc(C(F)(F)F)ccc2Cl)cc1`: the Potency result was “inactive”.
`CCOC(=O)C1CCN(C(=O)C(C)(C)NC(=O)Nc2ccc3ccccc3c2)CC1`: the Potency result was “inactive”.
The entry for `Cc1ccc(OCCn2c(CCNC(=O)c3ccc(C(C)(C)C)cc3)nc3ccccc32)cc1` is “inactive”; for `Cc1ccc(-c2nccc(=O)n2CC(=O)NCCc2ccccc2)cc1` it is “inactive”.
The entry for `O=C(c1ccc(-c2cnc3c(O)cccc3c2)cc1)N1CCNCC1` is “inactive”; for `O=C(NCc1ccccc1)C1CCN(c2nc(-c3ccc(Br)cc3)cs2)CC1` it is “inactive”; for `Cc1ccnc(NC(=S)N2CCN(C)CC2)c1` it is “inactive”.
Next, `O=C(CN1C(=O)N/C(=C\c2cn(-c3cccc(C(=O)O)c3)cn2)C1=O)Nc1ccccc1Cl`: “inactive”.
